# From PubChem BioAssay (EPA / NIEHS)
# Results filed as inconclusive are left out. Activity calls are given as the source filed them. How the source made its calls, unless noted: active means hit-call score of the fitted dose curve at least 0.9, where 1 is the maximum; inconclusive means response in the unintended direction; inactive means score below 0.9.
# Assays:
# [1] = ATG_TCF_b_cat_CIS: Attagene CIS-FACTORIAL HepG2 Assay for human T-Cell-Factor with beta-catenin (TCF/b-cat) (AID 2282965; active means hit-call score of the fitted dose curve at least 0.9, where 1 is the maximum; inactive means score below 0.9); settings: HepG2 TCF/beta-catenin cis-reporter transcription, actives raise or lower the signal
# Method in brief: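 Endogenous TCF/LEF activity read as reporter transcript level via RT-PCR and capillary electrophoresis fluorescence in transfected HepG2, 24 h exposure; gain or loss of signal fitted against DMSO controls.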
# [2] = ATG_TAL_CIS: Attagene CIS-FACTORIAL HepG2 Assay for human TAL Basal Promoter (AID 2282966; active means hit-call score of the fitted dose curve at least 0.9, where 1 is the maximum; inactive means score below 0.9;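 further: background control endpoint measuring basal TAL promoter reporter mRNA not a specific factor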); settings: HepG2 Attagene cis-factorial TAL promoter reporter; actives raise or lower the signal
# Method in brief: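 RT-PCR plus capillary electrophoresis quantifies reporter mRNA induction in transiently transfected HepG2 cells after 24 h chemical treatment. DMSO serves as negative control and baseline for bidirectional fitting.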
# [3] = ATG_VDRE_CIS: Attagene CIS-FACTORIAL HepG2 Assay for human Vitamin D Receptor Element (VDRE) (AID 2282968; active means hit-call score of the fitted dose curve at least 0.9, where 1 is the maximum; inactive means score below 0.9); settings: HepG2 VDRE cis-reporter transcription, actives raise or lower the signal
# Method in brief: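 Reporter mRNA induction, quantified by capillary electrophoresis of fluorescently labelled RT-PCR products, was read 24 h after dosing HepG2 cells carrying transiently transfected cis-regulated reporter units; gain or loss relative to DMSO.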
# [4] = target: Nuclear receptor subfamily 1 group I member 3 (Homo sapiens) (UniProt Q14994); assay: ATG_CAR_TRANS: Attagene TRANS-FACTORIAL HepG2 Assay for human Constitutive Androstane Receptor (CAR) (AID 2282969); settings: HepG2 Attagene TRANS-FACTORIAL CAR reporter;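 further: activators raise reporter mRNA above DMSO so AC50 marks induction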
# Method in brief: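 Readout is reporter mRNA induction, quantified by fluorescent primer extension and capillary electrophoresis after RT-PCR. Cells were HepG2 transiently carrying chimeric NR-Gal4 constructs with GAL4-UAS reporters, treated for 24 h; activity scored upward from DMSO.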
# [5] = target: Steroid hormone receptor ERR1 (Homo sapiens) (UniProt P11474); assay: ATG_ERRa_TRANS: Attagene TRANS-FACTORIAL HepG2 Assay for human Estrogen-Related Receptor alpha (ERRa) (AID 2282971); settings: HepG2 Attagene TRANS reporter, ERRa transactivation
# Method in brief: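 Reporter transcripts from ERRa-Gal4 chimera activity measured in transiently transfected human HepG2 cells 24 hours after dosing, using RT-PCR with 6-FAM primer extension, HpaI digestion and capillary electrophoresis; DMSO is baseline.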
# [6] = target: X-box-binding protein 1 (Homo sapiens) (UniProt P17861); assay: ATG_Xbp1_CIS: Attagene CIS-FACTORIAL HepG2 Assay for human X-box Binding Protein 1 (XBP1) (AID 2282972; active means hit-call score of the fitted dose curve at least 0.9, where 1 is the maximum; inactive means score below 0.9); settings: HepG2 XBP1 cis-element reporter, Attagene multiplex; actives raise or lower the signal
# Method in brief: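 HepG2, transient MRTU transfection (cis-promoter driven), 24 h compound exposure. Total RNA → oligo(dT) RT → PCR → 6-FAM labeling → HpaI cut → CE. Bidirectional fit vs DMSO.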
# [7] = ATG_M_19_TRANS: Attagene TRANS-FACTORIAL HepG2 Assay for M19 Transcription Factor (Internal Marker) (AID 2282974); settings: HepG2 Attagene TRANS-FACTORIAL M19 internal marker reporter
# Method in brief: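 Fluorescence of 6-FAM-labelled reporter cDNA fragments, separated by capillary electrophoresis, served as the readout. These derived from HepG2 cells carrying transfected GAL4-UAS reporter units after 24 h dosing, with DMSO as negative control.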
# [8] = ATG_GAL4_TRANS: Attagene TRANS-FACTORIAL HepG2 Assay for GAL4 (Internal Marker) (AID 2282976); settings: HepG2 Attagene TRANS GAL4 internal marker reporter
# Method in brief: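 In transfected human HepG2 liver cells dosed 24 h, GAL4 reporter mRNA serves as a baseline marker. Detection by RT-PCR with fluorescent capillary electrophoresis, activity fitted upward relative to DMSO.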
# [9] = target: Estrogen-related receptor gamma (Homo sapiens) (UniProt P62508); assay: ATG_ERRg_TRANS: Attagene TRANS-FACTORIAL HepG2 Assay for human Estrogen-Related Receptor gamma (ERRg) (AID 2282977); settings: HepG2 Attagene TRANS reporter, ERRg transactivation;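 further: hits increase reporter signal over DMSO so potencies reflect activators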
# Method in brief: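 HepG2 cells transiently transfected with multiplexed GAL4-UAS reporter units driven by chimeric NR-Gal4 proteins; 24 h exposure. Reporter mRNA quantified by RT-PCR, fluorescent labelling, HpaI digestion and capillary electrophoresis; gain of signal vs DMSO.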
# [10] = target: Bile acid receptor (Homo sapiens) (UniProt Q96RI1); assay: ATG_FXR_TRANS: Attagene TRANS-FACTORIAL HepG2 Assay for Farnesoid X Receptor (FXR) (AID 2282979); settings: HepG2 Attagene TRANS FXR-GAL4 reporter transcription;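 further: hits raise reporter mRNA above DMSO so AC50 marks FXR activation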
# Method in brief: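 Reporter transcripts from transfected HepG2 cells were measured 24 h after dosing, using RT-PCR with capillary electrophoresis of 6-FAM-labelled fragments. The read-out reflects activity of exogenous FXR-Gal4 chimera on GAL4-UAS units, with induction relative to DMSO.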
# [11] = target: Oxysterols receptor LXR-beta (Homo sapiens) (UniProt P55055); assay: ATG_LXRb_TRANS: Attagene TRANS-FACTORIAL HepG2 Assay for human Liver X Receptor beta (LXRb) (AID 2282981); settings: HepG2 Attagene TRANS GAL4-LXRb reporter, mRNA
# Method in brief: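 Transient transfection HepG2 (multiplexed RTUs, GAL4-UAS); NR-Gal4 chimera; 24 h exposure; RNA → RT-PCR → 6-FAM primer extension → HpaI → CE; increase vs DMSO.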
# [12] = target: Hepatocyte nuclear factor 4-alpha (Homo sapiens) (UniProt P41235); assay: ATG_HNF4a_TRANS: Attagene TRANS-FACTORIAL HepG2 Assay for human Hepatocyte Nuclear Factor 4 alpha (HNF4a) (AID 2282982); settings: HepG2 HNF4a transactivation reporter, mRNA readout
# Method in brief: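 Readout is fluorescent reporter-transcript fragments resolved by capillary electrophoresis after RT-PCR from HepG2 cells dosed for 24 h. Cells carried transfected GAL4-UAS reporter constructs measuring exogenous NR-GAL4 chimera activity; DMSO served as baseline.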
# [13] = ATG_M_06_TRANS: Attagene TRANS-FACTORIAL HepG2 Assay for M06 Transcription Factor (Internal Marker) (AID 2282983); settings: HepG2 Attagene TRANS M06 internal marker reporter
# Method in brief: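 Cells: HepG2, transient multi-reporter transfection. Exposure: 24 h. Detection: RT-PCR, 6-FAM labelling, HpaI digestion (2 h, 37 °C), capillary electrophoresis. Baseline: DMSO.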
# [14] = ATG_M_32_TRANS: Attagene TRANS-FACTORIAL HepG2 Assay for M32 Transcription Factor (Internal Marker) (AID 2282984); settings: HepG2 Attagene TRANS M32 internal marker reporter
# Method in brief: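 Measures reporter mRNA induction in human HepG2 liver cells after 24 h chemical treatment. Transcripts from transiently transfected GAL4-UAS reporter units are amplified, fluorescently labelled and sized by capillary electrophoresis; gain of signal relative to DMSO.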
# [15] = target: Transcriptional activator Myb (Homo sapiens) (UniProt P10242); assay: ATG_Myb_CIS: Attagene CIS-FACTORIAL HepG2 Assay for human Myeloblastosis (Myb) Proto-Oncogene Transcription Factor (AID 2282986; active means hit-call score of the fitted dose curve at least 0.9, where 1 is the maximum; inactive means score below 0.9); settings: HepG2 Attagene CIS-FACTORIAL Myb reporter transcription; actives raise or lower the signal
# Method in brief: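 Reporter transcript levels, quantified by fluorescent RT-PCR and capillary electrophoresis, serve as the read-out. Transfected HepG2 cells carrying cis-promoter reporter units are dosed for 24 hours, and curves are fitted bidirectionally against DMSO controls.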
# [16] = ATG_TGFb_CIS: Attagene CIS-FACTORIAL HepG2 Assay for human Transforming Growth Factor (TGF) (AID 2282967; active means hit-call score of the fitted dose curve at least 0.9, where 1 is the maximum; inactive means score below 0.9); settings: HepG2 Attagene CIS TGFb reporter, mRNA transcription; actives raise or lower the signal
# Method in brief: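 Readout: fluorescently labeled reporter cDNA fragments resolved by capillary electrophoresis after RT-PCR. Transfected HepG2 cells dosed for 24 h; endogenous TF activity at TGFB1-linked cis element; gain or loss fitted relative to DMSO.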
# [17] = target: Glucocorticoid receptor (Homo sapiens) (UniProt P04150); assay: ATG_GR_TRANS: Attagene TRANS-FACTORIAL HepG2 Assay for human Glucocorticoid Receptor (GR) (AID 2282978); settings: HepG2 Attagene TRANS GR reporter, mRNA transcription;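 further: activators score as hits since higher reporter transcript over DMSO is fitted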
# Method in brief: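 Fluorescent capillary-electrophoresis quantitation of reporter mRNA is the readout, taken 24 h after dosing human HepG2 cells carrying transiently transfected GAL4-UAS reporter units activated by chimeric NR-GAL4 fusions; activity scored as induction over DMSO.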
# [18] = target: Oxysterols receptor LXR-alpha (Homo sapiens) (UniProt Q13133); assay: ATG_LXRa_TRANS: Attagene TRANS-FACTORIAL HepG2 Assay for human Liver X Receptor alpha (LXRa) (AID 2282980); settings: HepG2 Attagene TRANS reporter, LXRa transactivation
# Method in brief: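 Chemical-induced reporter mRNA measured by RT-PCR with fluorescent labelling and capillary electrophoresis after 24 h dosing of transiently transfected HepG2 cells expressing exogenous NR-Gal4 chimeras; increases scored against DMSO baseline.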
# [19] = target: Nuclear receptor subfamily 4 group A member 2 (Homo sapiens) (UniProt P43354); assay: ATG_NURR1_TRANS: Attagene TRANS-FACTORIAL HepG2 Assay for human Nuclear Receptor Related Protein 1 (NURR1) (AID 2282985); settings: HepG2 Attagene TRANS reporter, mRNA readout
# Method in brief: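 Transient transfection of HepG2, human liver cells, with multiple GAL4-UAS reporter transcription units. Cells dosed 24 h, RNA isolated, reverse-transcribed, PCR-amplified, FAM-labelled, HpaI-digested, sized by capillary electrophoresis. DMSO served as negative control.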
# [20] = target: Estrogen receptor (Homo sapiens) (UniProt P03372); assay: ATG_ERa_TRANS: Attagene TRANS-FACTORIAL HepG2 Assay for human Estrogen Receptor alpha (ERa) (AID 2282970); settings: HepG2 Attagene TRANS ERa GAL4 reporter, mRNA
# Method in brief: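 Cells: HepG2, transiently transfected. Construct: GAL4-UAS reporter units regulated by exogenous NR-Gal4 chimeras. Time: 24 h. Detection: reporter mRNA by RT-PCR, capillary electrophoresis, fluorescence. Baseline: DMSO, upward fitting.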
# Chain of Steroid hormone receptor ERR1 (Homo sapiens) (P11474 whole entry, looked up, the tested form may be a part): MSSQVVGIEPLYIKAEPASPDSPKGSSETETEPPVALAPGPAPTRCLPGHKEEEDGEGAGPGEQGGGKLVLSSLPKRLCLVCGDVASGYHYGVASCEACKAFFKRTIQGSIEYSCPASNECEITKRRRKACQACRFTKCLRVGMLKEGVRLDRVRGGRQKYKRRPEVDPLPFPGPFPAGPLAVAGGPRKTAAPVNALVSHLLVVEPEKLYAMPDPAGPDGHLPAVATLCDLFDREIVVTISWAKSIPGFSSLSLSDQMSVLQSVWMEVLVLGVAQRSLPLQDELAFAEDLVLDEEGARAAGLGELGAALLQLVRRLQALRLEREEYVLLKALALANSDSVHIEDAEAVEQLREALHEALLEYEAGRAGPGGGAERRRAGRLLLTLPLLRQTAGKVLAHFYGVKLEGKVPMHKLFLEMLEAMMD
# Chain of Estrogen receptor (Homo sapiens) (P03372 whole entry, looked up, the tested form may be a part): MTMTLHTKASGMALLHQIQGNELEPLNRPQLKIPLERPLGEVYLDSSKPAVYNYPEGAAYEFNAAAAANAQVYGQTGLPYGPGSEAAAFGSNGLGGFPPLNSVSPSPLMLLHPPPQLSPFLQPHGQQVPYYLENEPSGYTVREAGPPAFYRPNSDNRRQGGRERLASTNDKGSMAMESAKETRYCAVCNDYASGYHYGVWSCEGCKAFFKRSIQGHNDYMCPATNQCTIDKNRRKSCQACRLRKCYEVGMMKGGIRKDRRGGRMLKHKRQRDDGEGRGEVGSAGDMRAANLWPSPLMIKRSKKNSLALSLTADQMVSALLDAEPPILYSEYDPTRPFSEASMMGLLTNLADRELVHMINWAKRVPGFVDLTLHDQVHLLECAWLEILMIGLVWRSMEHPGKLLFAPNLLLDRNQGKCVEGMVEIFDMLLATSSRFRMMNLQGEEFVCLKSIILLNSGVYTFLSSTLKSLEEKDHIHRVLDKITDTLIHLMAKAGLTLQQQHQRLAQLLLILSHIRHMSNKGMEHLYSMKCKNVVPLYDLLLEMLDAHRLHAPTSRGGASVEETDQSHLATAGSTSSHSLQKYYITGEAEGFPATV
# Chain of Nuclear receptor subfamily 4 group A member 2 (Homo sapiens) (P43354 whole entry, looked up, the tested form may be a part): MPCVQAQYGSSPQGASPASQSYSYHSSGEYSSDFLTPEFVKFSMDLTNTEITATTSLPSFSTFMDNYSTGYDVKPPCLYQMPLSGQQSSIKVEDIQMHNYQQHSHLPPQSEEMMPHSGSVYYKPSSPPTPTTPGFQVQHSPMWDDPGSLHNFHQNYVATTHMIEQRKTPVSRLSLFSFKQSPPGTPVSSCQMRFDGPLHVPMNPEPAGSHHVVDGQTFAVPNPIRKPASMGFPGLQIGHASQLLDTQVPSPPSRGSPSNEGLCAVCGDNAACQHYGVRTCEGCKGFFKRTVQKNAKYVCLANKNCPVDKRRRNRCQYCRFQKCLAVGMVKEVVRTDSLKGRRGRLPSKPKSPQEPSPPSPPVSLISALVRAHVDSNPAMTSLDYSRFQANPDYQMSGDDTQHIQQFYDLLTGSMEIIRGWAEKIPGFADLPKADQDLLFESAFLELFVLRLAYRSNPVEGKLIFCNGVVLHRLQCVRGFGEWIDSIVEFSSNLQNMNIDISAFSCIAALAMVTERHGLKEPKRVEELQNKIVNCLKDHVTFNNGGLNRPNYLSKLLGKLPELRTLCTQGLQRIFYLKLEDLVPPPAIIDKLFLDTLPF
# Chain of Oxysterols receptor LXR-alpha (Homo sapiens) (Q13133 whole entry, looked up, the tested form may be a part): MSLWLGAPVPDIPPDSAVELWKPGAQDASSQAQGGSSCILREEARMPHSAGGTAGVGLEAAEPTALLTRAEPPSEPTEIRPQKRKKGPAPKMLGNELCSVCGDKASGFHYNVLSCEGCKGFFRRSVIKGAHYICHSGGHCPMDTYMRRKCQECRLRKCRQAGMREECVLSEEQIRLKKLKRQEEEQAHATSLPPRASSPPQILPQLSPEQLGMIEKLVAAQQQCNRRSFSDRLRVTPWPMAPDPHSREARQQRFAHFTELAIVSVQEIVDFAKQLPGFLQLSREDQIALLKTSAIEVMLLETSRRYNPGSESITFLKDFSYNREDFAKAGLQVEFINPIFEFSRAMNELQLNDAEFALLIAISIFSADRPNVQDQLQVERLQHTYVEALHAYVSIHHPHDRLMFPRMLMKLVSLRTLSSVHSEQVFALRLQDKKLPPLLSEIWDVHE
# Chain of X-box-binding protein 1 (Homo sapiens) (P17861 whole entry, looked up): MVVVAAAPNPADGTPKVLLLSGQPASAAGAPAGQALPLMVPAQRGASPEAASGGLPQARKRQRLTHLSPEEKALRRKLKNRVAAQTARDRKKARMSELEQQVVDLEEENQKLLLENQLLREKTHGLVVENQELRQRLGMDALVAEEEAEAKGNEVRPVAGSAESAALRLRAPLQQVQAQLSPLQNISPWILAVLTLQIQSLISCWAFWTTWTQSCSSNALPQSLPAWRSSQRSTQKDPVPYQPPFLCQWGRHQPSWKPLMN
# Chain of Bile acid receptor (Homo sapiens) (Q96RI1 whole entry, looked up, the tested form may be a part): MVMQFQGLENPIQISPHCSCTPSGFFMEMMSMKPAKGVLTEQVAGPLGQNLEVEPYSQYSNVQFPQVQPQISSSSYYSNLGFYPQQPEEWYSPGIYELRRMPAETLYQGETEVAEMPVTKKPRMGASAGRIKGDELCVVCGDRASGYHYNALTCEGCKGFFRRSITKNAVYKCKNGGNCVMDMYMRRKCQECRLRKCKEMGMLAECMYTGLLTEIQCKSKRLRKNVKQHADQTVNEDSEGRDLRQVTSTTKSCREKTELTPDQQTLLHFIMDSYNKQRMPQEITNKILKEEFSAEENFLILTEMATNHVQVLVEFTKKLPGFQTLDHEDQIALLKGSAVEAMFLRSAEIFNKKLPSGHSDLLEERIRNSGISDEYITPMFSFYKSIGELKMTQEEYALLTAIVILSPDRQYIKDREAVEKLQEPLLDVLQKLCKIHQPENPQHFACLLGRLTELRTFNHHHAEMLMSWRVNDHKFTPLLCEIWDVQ
# Chain of Glucocorticoid receptor (Homo sapiens) (P04150 whole entry, looked up, the tested form may be a part): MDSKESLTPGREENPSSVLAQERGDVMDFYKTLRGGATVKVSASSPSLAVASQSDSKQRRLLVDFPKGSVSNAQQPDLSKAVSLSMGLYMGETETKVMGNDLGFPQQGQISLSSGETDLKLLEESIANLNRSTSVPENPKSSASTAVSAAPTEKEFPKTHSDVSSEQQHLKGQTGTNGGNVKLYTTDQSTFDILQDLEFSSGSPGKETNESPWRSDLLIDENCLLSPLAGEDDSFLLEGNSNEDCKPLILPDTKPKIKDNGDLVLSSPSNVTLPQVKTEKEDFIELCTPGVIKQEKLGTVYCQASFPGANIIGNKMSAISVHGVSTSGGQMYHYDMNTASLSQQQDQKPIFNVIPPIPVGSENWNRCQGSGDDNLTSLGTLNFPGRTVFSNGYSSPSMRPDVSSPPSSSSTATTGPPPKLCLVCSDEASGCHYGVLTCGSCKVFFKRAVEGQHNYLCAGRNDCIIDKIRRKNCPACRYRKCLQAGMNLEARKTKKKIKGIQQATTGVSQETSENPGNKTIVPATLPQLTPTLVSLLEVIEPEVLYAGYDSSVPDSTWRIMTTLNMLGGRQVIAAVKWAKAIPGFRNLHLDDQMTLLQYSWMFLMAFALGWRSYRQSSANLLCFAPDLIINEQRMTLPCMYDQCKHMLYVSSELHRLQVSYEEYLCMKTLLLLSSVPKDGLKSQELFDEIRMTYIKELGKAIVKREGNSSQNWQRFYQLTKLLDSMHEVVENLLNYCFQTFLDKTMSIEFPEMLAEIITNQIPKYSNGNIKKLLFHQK
# Chain of Hepatocyte nuclear factor 4-alpha (Homo sapiens) (P41235 whole entry, looked up, the tested form may be a part): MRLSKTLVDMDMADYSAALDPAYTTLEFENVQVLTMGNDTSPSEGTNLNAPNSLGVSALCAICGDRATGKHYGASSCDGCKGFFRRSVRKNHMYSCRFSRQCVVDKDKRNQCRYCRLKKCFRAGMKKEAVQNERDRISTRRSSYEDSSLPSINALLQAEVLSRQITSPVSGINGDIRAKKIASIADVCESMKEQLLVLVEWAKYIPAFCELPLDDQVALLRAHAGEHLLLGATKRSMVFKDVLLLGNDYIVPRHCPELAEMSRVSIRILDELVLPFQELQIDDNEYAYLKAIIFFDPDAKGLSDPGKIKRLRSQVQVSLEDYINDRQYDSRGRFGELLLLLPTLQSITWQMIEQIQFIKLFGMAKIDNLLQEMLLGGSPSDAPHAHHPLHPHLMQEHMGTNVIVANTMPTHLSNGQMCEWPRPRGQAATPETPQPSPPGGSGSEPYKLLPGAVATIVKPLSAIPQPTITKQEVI
# Chain of Oxysterols receptor LXR-beta (Homo sapiens) (P55055 whole entry, looked up, the tested form may be a part): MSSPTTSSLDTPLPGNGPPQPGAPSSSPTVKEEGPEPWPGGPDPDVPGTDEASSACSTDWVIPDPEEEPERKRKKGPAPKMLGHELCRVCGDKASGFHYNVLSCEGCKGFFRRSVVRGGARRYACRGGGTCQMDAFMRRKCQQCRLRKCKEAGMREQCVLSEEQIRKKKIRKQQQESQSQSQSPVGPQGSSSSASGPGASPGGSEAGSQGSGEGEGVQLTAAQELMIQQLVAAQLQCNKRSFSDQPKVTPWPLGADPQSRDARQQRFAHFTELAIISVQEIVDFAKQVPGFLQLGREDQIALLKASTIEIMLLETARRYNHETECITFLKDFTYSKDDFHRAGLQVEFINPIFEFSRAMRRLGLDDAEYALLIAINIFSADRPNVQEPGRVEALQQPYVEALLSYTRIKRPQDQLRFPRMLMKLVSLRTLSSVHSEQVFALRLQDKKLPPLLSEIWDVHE
# Chain of Nuclear receptor subfamily 1 group I member 3 (Homo sapiens) (Q14994 whole entry, looked up, the tested form may be a part): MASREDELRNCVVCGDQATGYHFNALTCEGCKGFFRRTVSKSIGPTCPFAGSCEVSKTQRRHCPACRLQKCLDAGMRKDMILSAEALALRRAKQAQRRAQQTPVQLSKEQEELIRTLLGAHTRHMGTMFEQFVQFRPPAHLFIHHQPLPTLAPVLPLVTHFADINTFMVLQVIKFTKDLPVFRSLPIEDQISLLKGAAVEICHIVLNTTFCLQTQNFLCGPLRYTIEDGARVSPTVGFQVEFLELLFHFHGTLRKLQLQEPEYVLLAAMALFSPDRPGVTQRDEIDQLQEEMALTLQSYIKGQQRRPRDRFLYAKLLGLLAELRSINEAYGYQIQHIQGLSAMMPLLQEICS
smiles,measurement,setting,value
CN[C@H]1CC[C@@H](c2ccc(Cl)c(Cl)c2)c2ccc(S(N)(=O)=O)cc21,outcome,[1],inactive
same,outcome,[2],inactive
same,outcome,[3],inactive
same,outcome,[4],inactive
same,outcome,[5],inactive
same,outcome,[6],inactive
same,outcome,[7],inactive
same,outcome,[8],inactive
same,outcome,[9],inactive
same,outcome,[10],inactive
same,outcome,[11],inactive
same,outcome,[12],inactive
same,outcome,[13],inactive
same,outcome,[14],inactive
same,outcome,[15],inactive
Cc1nc(C)nc(N2C[C@@H](C)N(c3ccnc([C@@H](C)O)n3)[C@@H](C)C2)n1,outcome,[1],inactive
same,outcome,[2],inactive
same,outcome,[16],inactive
same,outcome,[3],inactive
same,outcome,[6],inactive
same,outcome,[8],inactive
same,outcome,[9],inactive
same,outcome,[17],inactive
same,outcome,[10],inactive
same,outcome,[11],inactive
same,outcome,[13],inactive
same,outcome,[14],inactive
same,outcome,[15],inactive
CCCCC(CC)COC(=O)CC(C(=O)OCC(CC)CCCC)S(=O)(=O)O (stereo not given),outcome,[1],inactive
same,outcome,[2],inactive
same,outcome,[16],inactive
same,outcome,[3],inactive
same,outcome,[4],inactive
same,outcome,[6],inactive
same,outcome,[8],inactive
same,outcome,[17],inactive
same,outcome,[18],inactive
same,outcome,[13],inactive
same,outcome,[19],inactive
same,outcome,[15],inactive
NC(=O)Cn1c(=O)cc(CCN2CCN(c3nccc4sccc34)CC2)c2ccc(F)cc21,AC50,[1],30.9 µM (active)
same,outcome,[2],inactive
same,outcome,[16],inactive
same,outcome,[3],inactive
same,outcome,[20],inactive
same,outcome,[5],inactive
same,outcome,[6],inactive
same,outcome,[7],inactive
same,outcome,[8],inactive
same,outcome,[9],inactive
same,outcome,[17],inactive
same,outcome,[10],inactive
same,outcome,[18],inactive
same,outcome,[14],inactive
same,outcome,[19],inactive
same,outcome,[15],inactive
Clc1cc(Cl)c(Cl)cc1Cl,outcome,[1],inactive
same,outcome,[2],inactive
same,outcome,[16],inactive
same,outcome,[6],inactive
same,outcome,[9],inactive
same,outcome,[17],inactive
same,outcome,[12],inactive
same,outcome,[13],inactive
same,outcome,[19],inactive
same,outcome,[15],inactive
O=C(N[C@@H](Cc1ccccc1)[C@@H](O)C(=O)N1C[C@@H](O)[C@@H](O)C1)c1cc2cc(Cl)ccc2[nH]1,outcome,[1],inactive
same,outcome,[2],inactive
same,outcome,[16],inactive
same,outcome,[3],inactive
same,outcome,[20],inactive
same,AC50,[6],151 µM (active)
same,outcome,[8],inactive
same,outcome,[17],inactive
same,outcome,[13],inactive
same,outcome,[14],inactive
same,outcome,[15],inactive
CC(C)(C)c1cc(O)c(C(C)(C)C)cc1O,AC50,[1],8.01 µM (active)
same,outcome,[2],inactive
same,outcome,[16],inactive
same,AC50,[3],32 µM (active)
same,outcome,[20],inactive
same,AC50,[6],37.6 µM (active)
same,outcome,[7],inactive
same,outcome,[8],inactive
same,outcome,[17],inactive
same,outcome,[18],inactive
same,outcome,[11],inactive
same,outcome,[13],inactive
same,outcome,[14],inactive
same,outcome,[19],inactive
same,outcome,[15],inactive
CCOC(=O)CCC(=O)OCC,outcome,[1],inactive
same,outcome,[2],inactive
same,outcome,[16],inactive
same,outcome,[3],inactive
same,outcome,[5],inactive
same,outcome,[6],inactive
same,outcome,[13],inactive
same,outcome,[15],inactive
CCOc1ccc2c(c1)C(C)=CC(C)(C)N2,AC50,[1],58.1 µM (active)
same,outcome,[2],inactive
same,AC50,[16],151 µM (active)
same,AC50,[3],38.2 µM (active)
same,outcome,[4],inactive
same,AC50,[20],40.7 µM (active)
same,AC50,[6],155 µM (active)
same,outcome,[7],inactive
same,outcome,[9],inactive
same,AC50,[18],38.2 µM (active)
same,outcome,[11],inactive
same,outcome,[12],inactive
same,outcome,[14],inactive
same,AC50,[19],124 µM (active)
same,AC50,[15],183 µM (active)
